Compound activity (PubChem)
HCV NS3h FP: blocks HCV NS3 helicase binding to DNA. inhibition, % at 100 µM. AID 687043. actives 1.6% (n = 16,000). NS3h Cy5-dT15 DNA binding, fluorescence polarization;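 active = inhibition above the average over every tested compound plus 3 SD, cut at about 40% in these data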
Cy5 interf NS3h: Cy5 fluorescence interference, HCV helicase counter-screen | Cy5-dT15 DNA with NS3h; actives lie on both sides; signal over control mean, under 1 quenches | fluorescence interference ratio at 100 µM | actives 6% (n = 16,000) | AID 720488;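 active = compound fluorescence over control fluorescence at most 0.8, a quencher, or at least a set upper limit, an enhancer; inactive = ratio between 0.8 and the set upper limit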
Numbers without * were called inactive. Hits are enriched below; roughly 6.8% of the tested compounds scored in any of these assays.

SMILES	HCV NS3h FP	Cy5 interf NS3h
O=C1C(=O)N(c2nncs2)C(c2cccc(Br)c2)C1=C(O)c1ccc(F)cc1 (centres undefined)	-1	0.85
C/C(=N\O)C(O)C12CC3CC(CC(C3)C1)C2 (centres undefined)	-13	0.98
COCCCN1C(=O)/C(=C/c2ccc(N(C)C)cc2)SC1=S	31	1
C=CCN1C(=O)/C(=C\c2ccc(OCCOc3cccc(OC)c3)cc2)SC1=S	6	1
CC(C)(C)CC(C)(C)NC(=O)CSc1nnc(N)s1	4	0.9
O=C(C1=C(O)C(=O)N(c2ncc(S(=O)(=O)c3ccc([N+](=O)[O-])cc3)s2)C1c1ccc(F)cc1)c1ccco1 (centres undefined)	11	0.79*
CCCC(O)=C1C(=O)CC(C)(C)CC1=Nc1ccc([N+](=O)[O-])cc1	-2	1
COc1cc(/C=N\N2C(=O)CSC2=S)ccc1OCCOc1cc(C)ccc1C(C)C	6	1.2*
COc1ccc(C(=O)c2ccc(N3CCN(C(=O)c4ccc(Cl)cc4Cl)CC3)c(F)c2)cc1Br	-3	1.1
CCN1C(=O)C(=Cc2ccc(OC)cc2OC)C(=O)NC1=S	40	0.9
COc1cc(/C=N\N2C(=O)c3ccccc3C2=O)c([N+](=O)[O-])cc1OC	26	0.83
COc1ccc(/C(N)=N\OC(=O)c2cccc([N+](=O)[O-])c2C)cc1	9	1.1
Cn1c(-c2nc3ccccc3n2C)nc2ccccc21	5	0.94
CC(C)N(C(=O)c1ccc(C(=O)Nc2ccc(Nc3ccccc3)cc2)cc1)C(C)C	17	0.7*
CC(O)c1cccc(NC(=O)c2cc3n(n2)C(C(F)(F)F)CC(c2ccc(Cl)cc2)N3)c1 (centres undefined)	-3	1
O=C(NCCN1CCNCC1)C(=O)Nc1ccc(F)cc1	5	1.1
COc1ccc(CN2CCN(S(C)(=O)=O)CC2)c(OC)c1	0	0.69*
O=c1/c(=C/c2ccc(-c3ccccc3Cl)o2)sc2nc3ccccc3n12	7	1
COc1cc(/C=C2/SC(=S)N(c3ccccc3)C2=O)ccc1OC(=O)c1cccs1	12	1
CCc1ccc(OCC(=O)Nc2ccc(F)c([N+](=O)[O-])c2)cc1	12	0.96
CCOc1ccc(C(=O)Nc2ccc(N3CCOCC3)c(Cl)c2)cc1Cl	10	0.98
COc1cc(C2Nc3ccccc3C(=O)N2c2ccc(F)cc2)cc(OC)c1OC (centres undefined)	2	1
Cc1cc(C)cc(N2C(=O)NC(=O)/C(=C\c3ccccc3C)C2=O)c1	-11	1.1
O=C(Nc1ccccc1F)c1ccc2nccnc2c1	-1	1
COC(=O)c1ccc(C(=O)OC)c(NC(=O)c2c(OC)cccc2OC)c1	13	1
SMILES	HCV NS3h FP	Cy5 interf NS3h
O=C(COc1cccc2ccccc12)NCCO	15	0.74*
COc1ccc(NC(=O)c2ccc(C)c([N+](=O)[O-])c2)cc1	13	0.74*
Cc1cc(C)nc(N=C(N)Nc2ccc(C(=O)O)cc2)n1	-14	1.1
CN1C(=S)N(c2ccccc2)C(C)(O)CC1(C)C (centres undefined)	4	0.93
CC(NC(=O)NC(=O)c1cccc([N+](=O)[O-])c1)C1CC1 (centres undefined)	10	0.64*
COc1ccc(/C=C/C(=O)N2CCOCC2)cc1OC	12	0.63*
O=C(NC(c1ccccc1)c1ccccc1)C1CC1c1ccccc1 (centres undefined)	14	0.68*
Cc1ccc(CN2CCN(/N=C\c3ccc(C(=O)O)cc3)CC2)cc1	-4	0.99
COc1ccc(/C=C/C(=O)N2CCOCC2)cc1Br	2	0.67*
Cc1ccc(/C=C2\SC(=S)N(c3ccc(F)cc3)C2=O)cc1	10	0.93
COc1cccc(/C=C2/C=C(c3ccc(C)cc3)OC2=O)c1OC(C)=O	4	1
O=C1NC(=O)N(c2ccc(I)cc2)C(=O)/C1=C\C=C\c1ccco1	21	0.77*
CCc1cc(=O)oc2cc(C)cc(OCC(=O)c3ccccc3)c12	-4	1.3*
CCOC(=O)c1ccccc1NC(=O)CN(c1ccccc1OC)S(=O)(=O)c1ccccc1	12	1
CCOC(=O)C1=C(C)N=c2s/c(=C/c3ccc(I)o3)c(=O)n2C1c1ccccc1OC (centres undefined)	13	0.73*
CCOc1cc(OCC)cc(C(=O)Nc2ccc3oc(-c4ccccc4F)nc3c2)c1	7	0.88
O=S(=O)(Cc1ccccc1)NCCOc1ccc(Cl)cc1	-1	0.97
O=c1[nH]c(=O)n(Cc2ccccc2)c(O)c1C=C1C=CC=N1	11	0.77*
O=C1C2=C(Nc3[nH]n(-c4ccccc4)c(=O)c3C2c2ccccc2)c2ccccc21 (centres undefined)	6	0.76*
